# Laboratory results as given in publication PMC7819943, “Rice protein-binding microarrays: a tool to detect cis-acting elements near promoter regions in rice”.
# Whole data set: some 39,000 sequences, median “fluorescence intensity (a.u.)” near 4,300, cut for the highest 2% near 39,000. This excerpt belongs to a sample that is enriched for the highest values.
# Target: T1, OsSMF1 (Oryza sativa, UniProt Q6ZLB0 1-436)
# T1 sequence: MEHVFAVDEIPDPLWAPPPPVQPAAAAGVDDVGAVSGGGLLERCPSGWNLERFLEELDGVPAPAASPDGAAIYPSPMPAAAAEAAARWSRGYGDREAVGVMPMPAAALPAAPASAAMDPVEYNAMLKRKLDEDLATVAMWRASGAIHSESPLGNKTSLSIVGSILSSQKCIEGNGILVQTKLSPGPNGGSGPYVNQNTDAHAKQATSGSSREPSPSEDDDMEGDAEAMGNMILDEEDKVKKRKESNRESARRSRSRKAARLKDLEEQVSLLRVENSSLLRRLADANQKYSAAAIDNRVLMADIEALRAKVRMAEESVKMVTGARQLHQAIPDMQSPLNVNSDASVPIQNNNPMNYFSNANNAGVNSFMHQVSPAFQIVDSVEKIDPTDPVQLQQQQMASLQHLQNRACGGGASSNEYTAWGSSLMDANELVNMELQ
# Assay: protein-binding microarray (RPBM); PBS, 2% BSA, 51.3 ng/ul salmon testes DNA, 50 uM zinc acetate, 200 nM TF, 25 C, 1 h; high values mean tight binding
# Details: protein: recombinant; tags: N-terminal polyhistidine and DsRed monomer fusion (pET32a); chain copies: 2; label: CyDye5-dUTP incorporated in the synthesized complementary strand; 3' TTTTT single-stranded linker to array surface; dsDNA, one strand shown
# How it was run: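 Ni–NTA purification followed expression in E. coli BL21-CodonPlus of transcription factors fused N-terminally to a polyhistidine tag and DsRed. At 200 nM in PBS with 2% BSA, salmon testes DNA and 50 µM zinc acetate, the protein was incubated for 1 h at 25 °C with a custom Agilent array that had been primer-extended with Cy5-dUTP and blocked with 2% BSA. After washing, the array was read on an Axon 4000B scanner. The binding signal is per-feature fluorescence intensity in arbitrary units.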
row,Sequence,binding signal
1,CAAGGAAGAATATGCCACCTCCACGGAGGCCGGCGGCGGCCGGAGTCACCTAGTGCAG,3710 fluorescence intensity (a.u.)
2,ATTTGTAAACAATGTTACTATCACTTTATCAGATGAAGAACGGAGTCACCTAGTGCAG,34600 fluorescence intensity (a.u.)
3,ACTCCTCGGATAGGCGATGGCGGCCGCGGTCACCGCGCCACGGAGTCACCTAGTGCAG,3370 fluorescence intensity (a.u.)
4,CAGCCGGGCCCACGTGTCAGTGAGTGCGTGACGCGTCAGCCGGAGTCACCTAGTGCAG,15200 fluorescence intensity (a.u.)
5,GGCATAATAGGCCAGCCGTGTAGGCAGAGACACCAGTCGGCGGAGTCACCTAGTGCAG,4530 fluorescence intensity (a.u.)
6,CCCATAACTGAATTGTTAATTTTGTCACGCGAGCAACGCACGGAGTCACCTAGTGCAG,19300 fluorescence intensity (a.u.)
7,CCGTCTTCTTCCTCCACGTTCCTATCCATGGCGCCAGTTCCGGAGTCACCTAGTGCAG,41400 fluorescence intensity (a.u.)
8,ACAGCAAACAAACGTAACACCTTAACACGTCATGCAGTTTCGGAGTCACCTAGTGCAG,15100 fluorescence intensity (a.u.)
9,AAAATTCGAATCAGGCGGAGCCACCTCACCTCGCCGCGGCCGGAGTCACCTAGTGCAG,5020 fluorescence intensity (a.u.)
10,TTCAGGTGATGAGTCAATGGAGGAGGATGTCATGGAGATTCGGAGTCACCTAGTGCAG,4750 fluorescence intensity (a.u.)
11,ACGGAGAAGTCCCGAGACCGGCGCCGCCAGGACCGCCACCCGGAGTCACCTAGTGCAG,44400 fluorescence intensity (a.u.)
12,TCTCCTCTCGCTCTCGCCATCTCGCCGCCGGCCTCCTCCACGGAGTCACCTAGTGCAG,3240 fluorescence intensity (a.u.)
13,GTCCCTCCGCCGGCATCAGCTCAACGCCGCCGTCCTCCTCCGGAGTCACCTAGTGCAG,3370 fluorescence intensity (a.u.)
14,CGGCGTGGCCGCTGCGTCACGGGCGACTGCGCCAGCGTGCCGGAGTCACCTAGTGCAG,5890 fluorescence intensity (a.u.)
15,AGATCGACACGTTAGTCTACACACCTATGCGTGCCTATGCCGGAGTCACCTAGTGCAG,3580 fluorescence intensity (a.u.)
16,CTGGCACGTAAGCGTTACCGTGGCATGCCACGTCATCTCACGGAGTCACCTAGTGCAG,39600 fluorescence intensity (a.u.)
17,TCCTTCTATATGTTTGCACTTACGTGGGCCGTATTTATGCCGGAGTCACCTAGTGCAG,9040 fluorescence intensity (a.u.)
18,ATATATTGACAAGGCAATGACATAGATAGCTAGACATATCCGGAGTCACCTAGTGCAG,3190 fluorescence intensity (a.u.)
19,CCATATCATATTACTCCTACATGTGTACTACATTTATATTCGGAGTCACCTAGTGCAG,3720 fluorescence intensity (a.u.)
20,TGCAGATGGTGCTGTGAAAGCTCTTGAACAGCAGGAAGGTCGGAGTCACCTAGTGCAG,43400 fluorescence intensity (a.u.)
21,TATCATACAAATGACGACACCACACAAACGGCGGCCCAAGCGGAGTCACCTAGTGCAG,4320 fluorescence intensity (a.u.)
22,GATTCGAGATTCAGGTAGGTTGTATAGTTCACGGGAGCAACGGAGTCACCTAGTGCAG,64500 fluorescence intensity (a.u.)
23,GCTACTAAGGAGTACTACAATATTGCATCATCGTCATCATCGGAGTCACCTAGTGCAG,6340 fluorescence intensity (a.u.)
24,CCTTCCCTAGGGGCGGAGCCACGTAGCTTGGGCCCCACACCGGAGTCACCTAGTGCAG,6430 fluorescence intensity (a.u.)
25,TTGGGCGAGGTAGAGGCGGCGCCGGTGTCATCACCGTCGTCGGAGTCACCTAGTGCAG,5140 fluorescence intensity (a.u.)
26,TGGATATGCATGCGTACGTACGTAGCTTACCTATAGCTAGCGGAGTCACCTAGTGCAG,3500 fluorescence intensity (a.u.)
27,TGTCGGTACTTTCATACGTCATCTATGTATGAGTCGGTTTCGGAGTCACCTAGTGCAG,10600 fluorescence intensity (a.u.)

row,Sequence,binding signal
1,AGATGTGATACATTAGCATTCTAGCACGGCGGTGGCATTGCGGAGTCACCTAGTGCAG,3250 fluorescence intensity (a.u.)
2,TGTATTTGCTACCGTTTTCCAATATGTACCGTCATGTTTCCGGAGTCACCTAGTGCAG,3920 fluorescence intensity (a.u.)
3,ACCCAAAGCCACCCGCAACAACCGACGACGACGACGACCGCGGAGTCACCTAGTGCAG,24100 fluorescence intensity (a.u.)
4,AAACTTTATGTATAGAAATAATATATATATATATATATATCGGAGTCACCTAGTGCAG,29000 fluorescence intensity (a.u.)
5,ACCACACACACACTGACACTGTGACACAACACAACACGGCCGGAGTCACCTAGTGCAG,6920 fluorescence intensity (a.u.)
6,AGTACTGGATGTGACACATCCTGGTACTACGAATCTGAACCGGAGTCACCTAGTGCAG,3910 fluorescence intensity (a.u.)
7,GTTGGTGGTGGAGCGGGAGGAGGTGCCGGTGGAGGCGGTGCGGAGTCACCTAGTGCAG,53000 fluorescence intensity (a.u.)
8,CGGTGTTTGTAATTCATTTTATATAATGAAAATGGATTATCGGAGTCACCTAGTGCAG,44600 fluorescence intensity (a.u.)
9,AAGAAGTACGTCATATATTCAGTTTTATGTATTATTTTATCGGAGTCACCTAGTGCAG,3310 fluorescence intensity (a.u.)
10,TGAGAATACCAGATGACAAAAGGTGACAGTAGTTAGGAACCGGAGTCACCTAGTGCAG,4190 fluorescence intensity (a.u.)
11,TCCCAATTGACTAGAGGATGCTTCAGAGATGAAAACATGGCGGAGTCACCTAGTGCAG,3190 fluorescence intensity (a.u.)
12,GCGGAAAGGGAAAGGCCCGACGAATGGGAGGAATCATATACGGAGTCACCTAGTGCAG,40300 fluorescence intensity (a.u.)
13,CGCGCGCGCCGCCGCCGGTCGGTAACGACGGCGACGATGACGGAGTCACCTAGTGCAG,65500 fluorescence intensity (a.u.)
14,GGTTCCATGCCTCGCCGTTTATCTATCTAATTTACTAGCACGGAGTCACCTAGTGCAG,3170 fluorescence intensity (a.u.)
15,TTTGCGATGCTGACTGGTCTGAGAGCCTTGATCCGATGGTCGGAGTCACCTAGTGCAG,44800 fluorescence intensity (a.u.)
16,CTTATCAGTCGTAGCTCAACCTATAAGAGGCCTAAATATACGGAGTCACCTAGTGCAG,32800 fluorescence intensity (a.u.)
17,AGCTTTTCTTTTCTACACAAAGGGAAGGGAAAGAAGAAACCGGAGTCACCTAGTGCAG,37800 fluorescence intensity (a.u.)
18,ACCCGCGCGCCGGCCGCGTCATCGACGACATCGTGCGTACCGGAGTCACCTAGTGCAG,3920 fluorescence intensity (a.u.)
19,CCGGGAAATTCTTGTGTTGTTGTGTTGGTCTTGAGCAATTCGGAGTCACCTAGTGCAG,3630 fluorescence intensity (a.u.)
20,TTTCCAATCACGTATTCCGGACAAAGGCCTAAACCTGCTCCGGAGTCACCTAGTGCAG,35800 fluorescence intensity (a.u.)
21,CGCCCAGGACGTCATGCCGGAGCTGGCCATGGTCACCGCGCGGAGTCACCTAGTGCAG,4070 fluorescence intensity (a.u.)
22,AATCCATAATTAGAGAATGTTTACTGTAGCATCACATAGGCGGAGTCACCTAGTGCAG,3290 fluorescence intensity (a.u.)
23,CCTCCTGTCAGACTGTCGTCAGTGTCACACTGTCACTGTCCGGAGTCACCTAGTGCAG,6520 fluorescence intensity (a.u.)
24,CCATCCACCATTCACTTTCCCACCTACCTCCACTATTTATCGGAGTCACCTAGTGCAG,3430 fluorescence intensity (a.u.)
25,TGTGTGCGTGTGTTGTGACTTATGATGTGTTTCTTAAGAACGGAGTCACCTAGTGCAG,4170 fluorescence intensity (a.u.)
26,GTACGTCGGAAGCAACGGCAGACATGACAGCATATGGCCTCGGAGTCACCTAGTGCAG,15900 fluorescence intensity (a.u.)
27,GAGGGTTTTAATTACTCACTGACATGTAGGGTCACGGGGTCGGAGTCACCTAGTGCAG,4390 fluorescence intensity (a.u.)
